# Records with an inconclusive call do not appear. A number with no mark means an inactive call. The source made the active and inactive calls. The call rests on the fitted dose curve; in most records, active means well fitted curve in the direction sought with a large enough effect in the repeat runs; inconclusive means weak or mixed curves; inactive means no such curve, though single readings can be large; an effect the other way counts as inactive or inconclusive.
# Target: Cytochrome P450 2C9 (Homo sapiens) (UniProt P11712)
# Test: Cytochrome P450 Family 2 Subfamily C Member 9 (CYP2C9) small molecule antagonists: luciferase reporter qHTS assay (AID 1671198)
# Conditions: P450-Glo CYP2C9 enzyme assay, luciferin luminescence; series mostly up to 115 µM; activity change, negative = inhibition: at the top concentration
# Method in brief: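 P450-Glo proluciferin substrate with CYP2C9 enzyme; 10 min RT preincubation, then NADPH regeneration 1 h at 37C; luciferin detection reagent 20 min RT, luminescence in relative luminescence units.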
# Further: nearly all actives have a fitted effect of over 50% in size.
# On the % scale 0 is the no-effect control and ±100 the full control effect; potency means the concentration at half of the fitted maximal effect.
# Chain of Cytochrome P450 2C9 (Homo sapiens) (P11712 whole entry, looked up): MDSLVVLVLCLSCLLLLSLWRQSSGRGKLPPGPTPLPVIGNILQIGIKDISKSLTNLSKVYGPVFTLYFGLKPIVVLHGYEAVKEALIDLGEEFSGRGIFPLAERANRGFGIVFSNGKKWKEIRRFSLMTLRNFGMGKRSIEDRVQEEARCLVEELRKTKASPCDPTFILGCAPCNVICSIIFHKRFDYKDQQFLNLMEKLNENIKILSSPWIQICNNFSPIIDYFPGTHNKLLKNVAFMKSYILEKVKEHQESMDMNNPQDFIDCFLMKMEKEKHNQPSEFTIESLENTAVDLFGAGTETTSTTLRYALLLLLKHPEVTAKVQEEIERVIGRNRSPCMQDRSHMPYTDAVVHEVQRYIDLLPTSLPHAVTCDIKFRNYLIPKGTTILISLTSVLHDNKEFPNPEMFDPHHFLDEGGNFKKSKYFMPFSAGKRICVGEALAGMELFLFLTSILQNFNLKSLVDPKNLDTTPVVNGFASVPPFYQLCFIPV
SMILES,Potency,"activity change, negative = inhibition"
O=C(N[C@H]1N=C(c2ccccc2F)c2cccc3c2N(CC3)C1=O)c1cc2ccccc2[nH]1,7.76 µM (active),–
Cc1ccc(C)c2ccccc12,–,-18.2%
c1ccc2nc(N3CCNCC3)ccc2c1,–,0.594% [at 53 µM]
Nc1nc(N)c(N)c(N)n1,–,-16.7%
CC(C)N(C(=O)SC/C(Cl)=C/Cl)C(C)C,31.9 µM (active),–
c1cc[n+]2c(c1)-c1cccc[n+]1CC2,–,-72.9% [at 53 µM]
[O-][Cl+3]([O-])([O-])O,–,5.47%

# Target: Cytochrome P450 1A2 (Homo sapiens) (UniProt P05177)
# Test: Cytochrome P450 Family 1 Subfamily A Member 2 (CYP1A2) small molecule antagonists: luciferase reporter qHTS assay (AID 1671199)
# Conditions: P450-Glo CYP1A2 enzyme, luciferin luminescence, 1 h; series mostly up to 115 µM; activity change, negative = inhibition: at the top concentration
# Method in brief: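 P450-Glo CYP1A2, 1536-well qHTS: enzyme/proluciferin substrate + cpd (DMSO), 10 min RT; NADPH regen, 1 h RT; detection reagent, 20 min; luminescence, RLU.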
# Chain of Cytochrome P450 1A2 (Homo sapiens) (P05177 whole entry, looked up): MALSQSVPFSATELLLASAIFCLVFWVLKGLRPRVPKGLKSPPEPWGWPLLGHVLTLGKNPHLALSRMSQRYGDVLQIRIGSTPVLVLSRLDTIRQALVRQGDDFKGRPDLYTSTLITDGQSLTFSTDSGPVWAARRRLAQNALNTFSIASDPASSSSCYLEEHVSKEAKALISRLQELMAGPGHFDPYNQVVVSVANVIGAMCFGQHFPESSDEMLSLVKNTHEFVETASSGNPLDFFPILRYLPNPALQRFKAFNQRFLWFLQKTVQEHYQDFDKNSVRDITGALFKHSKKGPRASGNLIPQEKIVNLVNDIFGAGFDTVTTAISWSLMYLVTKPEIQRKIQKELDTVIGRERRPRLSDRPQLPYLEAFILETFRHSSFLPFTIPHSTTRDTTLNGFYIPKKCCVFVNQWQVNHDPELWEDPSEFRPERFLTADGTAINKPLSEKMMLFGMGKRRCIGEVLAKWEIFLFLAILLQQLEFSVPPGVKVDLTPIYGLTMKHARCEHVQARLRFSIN
SMILES,"activity change, negative = inhibition",Potency
O=C(N[C@H]1N=C(c2ccccc2F)c2cccc3c2N(CC3)C1=O)c1cc2ccccc2[nH]1,-16.4% [at 53 µM],–
Brc1cccc(-c2ccccc2)c1,–,12.7 µM (active)
COc1ccc2c3c1O[C@H]1[C@H](O)CC[C@H]4[C@@H](C2)N(C)CC[C@@]341,-7%,–
N#CC(C#N)=NNc1cccc(Cl)c1,–,8.94 µM (active)
c1ccc2c(c1)cc1ccc3cccc4ccc2c1c34,–,0.363 µM (active)
ClC1(Cl)C2(Cl)C3(Cl)C4(Cl)C(Cl)(Cl)C5(Cl)C3(Cl)C1(Cl)C5(Cl)C24Cl (stereo not given),-11.8%,–
C[N+]1(C)[C@@H]2CC[C@H]1CC(OC(=O)C(CO)c1ccccc1)C2 (stereo not given in full),-6.65% [at 53 µM],–
CCCCCON=O,-5.27%,–
COP(=S)(NC(C)C)Oc1ccc(C)cc1[N+](=O)[O-] (stereo not given),–,11.2 µM (active)
Cc1ccc(C)c2ccccc12,-27.6%,–
c1ccc(Nc2ccc(Nc3ccccc3)cc2)cc1,–,31.6 µM (active)
CC(C)N(C(=O)CCl)c1ccccc1,-2.56%,–
NC1CCC(CC2CCC(N)CC2)CC1 (stereo not given),-22.7%,–
CN1C(=O)[C@@H](NC(=O)c2cc3ccccc3[nH]2)N=C(c2ccccc2)c2ccccc21,-6.79% [at 53 µM],–
CCNc1nc(NC(C)C(C)C)nc(SC)n1 (stereo not given),–,25.2 µM (active)
[O]=[Cr](=[O])([OH])[O][Cr](=[O])(=[O])[OH],-19.8%,–
CCN1CCC2(CC1)COc1cc3c(cc12)N(C(=O)c1ccc(-c2ccc(-c4nnc(C)o4)cc2C)cc1)CC3,-4.9%,–
Oc1cc(Cl)cc(Cl)c1,–,32 µM (active)
[F][Sn]([c]1ccccc1)([c]1ccccc1)[c]1ccccc1,-20%,–
N#Cc1c2ccccc2cc2ccccc12,–,0.2 µM (active)
N#CCCl,–,33.1 µM (active)
COP(=S)(OC)Oc1nc(Cl)c(Cl)cc1Cl,–,44.8 µM (active)
c1ccc2nc(N3CCNCC3)ccc2c1,–,1.23 µM (active)
CC(O)C(=O)[O][Hg][c]1ccccc1 (stereo not given),–,17.8 µM (active)
CNC(C)(C)Cc1ccccc1,13.8% [at 53 µM],–
Nc1nc(N)c(N)c(N)n1,–,35.7 µM (active)
c1cc[n+]2c(c1)-c1cccc[n+]1CC2,–,30.9 µM (active)
CC1CCCC1,–,39.3 µM (active)
[O-][Cl+3]([O-])([O-])O,-24.8%,–

# Target: Voltage-gated inwardly rectifying potassium channel KCNH2 (Homo sapiens) (UniProt Q12809)
# Test: Human Ether-a-go-go-Related Gene (hERG) channel small molecule antagonists: fluorescence cell-based qHTS assay (AID 1671200);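 on activity change, negative = inhibition: hERG-expressing U2OS cells given a thallium stimulus after FluxOR II dye loading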
# Conditions: hERG-U2OS cells, FluxOR thallium flux fluorescence; series mostly up to 76.8 µM; activity change, negative = inhibition: at the top concentration
# Method in brief: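 Cell line hERG-U2OS; dye FluxOR II, 1 h RT dark; Tl+ stimulus; ex 480/em 540 nm, read each second for 2 min.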
# Chain of Voltage-gated inwardly rectifying potassium channel KCNH2 (Homo sapiens) (Q12809 whole entry, looked up): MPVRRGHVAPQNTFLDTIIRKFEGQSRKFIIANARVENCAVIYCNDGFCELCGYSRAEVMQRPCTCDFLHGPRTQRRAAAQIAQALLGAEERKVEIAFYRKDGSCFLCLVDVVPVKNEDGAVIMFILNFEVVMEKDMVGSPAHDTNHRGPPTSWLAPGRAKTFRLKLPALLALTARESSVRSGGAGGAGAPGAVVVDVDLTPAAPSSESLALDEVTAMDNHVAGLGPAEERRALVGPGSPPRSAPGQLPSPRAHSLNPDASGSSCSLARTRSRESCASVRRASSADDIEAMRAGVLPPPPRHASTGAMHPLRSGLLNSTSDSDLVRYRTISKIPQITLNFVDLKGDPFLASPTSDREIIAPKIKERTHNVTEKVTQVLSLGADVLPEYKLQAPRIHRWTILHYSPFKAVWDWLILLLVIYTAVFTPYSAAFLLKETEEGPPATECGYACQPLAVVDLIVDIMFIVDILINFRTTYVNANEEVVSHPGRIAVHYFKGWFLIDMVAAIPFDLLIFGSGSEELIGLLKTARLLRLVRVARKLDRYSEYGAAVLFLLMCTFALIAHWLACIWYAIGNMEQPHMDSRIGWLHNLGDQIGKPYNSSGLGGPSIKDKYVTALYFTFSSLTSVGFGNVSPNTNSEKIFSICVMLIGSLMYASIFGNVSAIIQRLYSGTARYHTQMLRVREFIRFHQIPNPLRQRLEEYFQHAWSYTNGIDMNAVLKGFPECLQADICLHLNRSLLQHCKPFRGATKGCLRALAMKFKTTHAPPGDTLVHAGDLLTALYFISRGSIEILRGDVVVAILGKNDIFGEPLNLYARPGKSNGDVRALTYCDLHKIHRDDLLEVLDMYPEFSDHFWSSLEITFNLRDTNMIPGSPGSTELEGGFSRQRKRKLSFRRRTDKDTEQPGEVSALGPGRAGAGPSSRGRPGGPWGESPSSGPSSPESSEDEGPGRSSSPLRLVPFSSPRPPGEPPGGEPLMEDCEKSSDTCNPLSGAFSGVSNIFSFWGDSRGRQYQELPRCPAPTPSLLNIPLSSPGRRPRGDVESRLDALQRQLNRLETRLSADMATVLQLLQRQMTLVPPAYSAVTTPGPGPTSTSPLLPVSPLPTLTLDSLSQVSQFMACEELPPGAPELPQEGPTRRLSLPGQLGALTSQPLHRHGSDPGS
SMILES,Potency,"activity change, negative = inhibition"
O=C(N[C@H]1N=C(c2ccccc2F)c2cccc3c2N(CC3)C1=O)c1cc2ccccc2[nH]1,7.56 µM (active),–
Brc1cccc(-c2ccccc2)c1,–,-12.9%
COc1ccc2c3c1O[C@H]1[C@H](O)CC[C@H]4[C@@H](C2)N(C)CC[C@@]341,–,2.81%
c1ccc2c(c1)cc1ccc3cccc4ccc2c1c34,–,-0.147%
ClC1(Cl)C2(Cl)C3(Cl)C4(Cl)C(Cl)(Cl)C5(Cl)C3(Cl)C1(Cl)C5(Cl)C24Cl (stereo not given),–,-2.46%
C[N+]1(C)[C@@H]2CC[C@H]1CC(OC(=O)C(CO)c1ccccc1)C2 (stereo not given in full),–,-13% [at 35.3 µM]
CCCCCON=O,–,4.87%
C=CC(=O)[O][Sn]([CH2]CCC)([CH2]CCC)[CH2]CCC,6.16 µM (active),–
CC[N+]1(CC)CCC(OC(=O)C(O)(c2ccccc2)c2ccccc2)C1 (stereo not given),–,-6.05% [at 35.3 µM]
COP(=S)(NC(C)C)Oc1ccc(C)cc1[N+](=O)[O-] (stereo not given),–,-12.4%
Cc1ccc(C)c2ccccc12,–,-22.5%
O=[N+]([O-])c1ccc(CCl)cc1,–,24.7%
c1ccc(Nc2ccc(Nc3ccccc3)cc2)cc1,38.7 µM (active),–
O=c1c2ccccc2c(=O)c2c1cc(Cl)c1[nH]c3c([nH]c12)c(Cl)cc1c(=O)c2ccccc2c(=O)c13,–,3.63%
CC(C)N(C(=O)CCl)c1ccccc1,inactive,–
NC1CCC(CC2CCC(N)CC2)CC1 (stereo not given),–,-3.49%
CCNc1nc(NC(C)C(C)C)nc(SC)n1 (stereo not given),–,-0.812%

SMILES,Potency,"activity change, negative = inhibition"
[O]=[Cr](=[O])([OH])[O][Cr](=[O])(=[O])[OH],inactive,–
CCN1CCC2(CC1)COc1cc3c(cc12)N(C(=O)c1ccc(-c2ccc(-c4nnc(C)o4)cc2C)cc1)CC3,–,-29.4%
CCOC(=O)Cc1ccccc1,–,3.88%
Oc1cc(Cl)cc(Cl)c1,–,-4.32%
ClC1=C(Cl)[C@]2(Cl)[C@@H]3[C@H]4C[C@H]([C@@H]5O[C@H]45)[C@@H]3[C@@]1(Cl)C2(Cl)Cl,–,-18.2%
COC(=O)C(C)N(C(=O)c1ccco1)c1c(C)cccc1C (stereo not given),–,2.35%
[F][Sn]([c]1ccccc1)([c]1ccccc1)[c]1ccccc1,3.09 µM (active),–
N#Cc1c2ccccc2cc2ccccc12,–,5.47%
COP(=S)(OC)Oc1nc(Cl)c(Cl)cc1Cl,–,-7.2%
c1ccc2nc(N3CCNCC3)ccc2c1,–,-16.9% [at 35.3 µM]
CC(O)C(=O)[O][Hg][c]1ccccc1 (stereo not given),17.4 µM (active),–
CNC(C)(C)Cc1ccccc1,–,-0.28% [at 35.3 µM]
Nc1nc(N)c(N)c(N)n1,–,-0.134%
COC(=O)c1ccccc1S(=O)(=O)NC(=O)Nc1nc(C)nc(OC)n1,–,0.83%
c1cc[n+]2c(c1)-c1cccc[n+]1CC2,–,0.699% [at 35.3 µM]
CC1CCCC1,–,-2.09%
[O-][Cl+3]([O-])([O-])O,–,1.83%

# Reference: PubChem BioAssay (Tox21)
